CCHFV vOTU inh = CCHFV vOTU protease inhibition | Pep-AMC fluorescence | inhibition, % at 11.5 µM | 0.55% of 370,000 active; in the data active means inhibition above about 30%; further: 0% = vehicle wells with enzyme and 100% = no enzyme wells
Bead autofluor = counter-screen for toxin protease inhibitors: compound fluorescence. compound autofluorescence counterscreen, microsphere flow cytometry; active compounds read high. 3.1% of 360,000 active. fluorescence intensity (concentration not given with the values); in the data active means fluorescence intensity above about 16000; inconclusive means no clear call, values can overlap the other calls
BoNT-F LC inh = inhibitors of Botulinum neurotoxin F light chain protease; Multiplex microsphere protease cleavage assay, flow cytometry; inhibition, % at 10 µM; 0.22% of 360,000 active; in the data active means inhibition above about 35%, passing the limit was not always enough; inconclusive means no clear call, values can overlap the other calls; further: plate controls were buffer without enzyme for full effect and enzyme alone for no effect
BoNT-A LC inh2 = BoNT A light chain protease inhibition; AID 588499; 0.17% of 360,000 active; multiplex microsphere protease substrate cleavage, flow cytometry; inhibition, % at 10 µM; further: plate controls were buffer without enzyme for full effect and enzyme alone for no effect
SARS 3CLpro inh = SARS-CoV 3CLpro protease inhibition; P0C6X7; recombinant SARS-CoV 3CLpro, quenched FRET peptide cleavage; inhibition, % at 6 µM; 0.14% of 290,000 active; AID 1706; in the data active means inhibition above about 12%
Anthrax LF prot = blocks Bacillus anthracis lethal factor protease; multiplex microsphere protease cleavage assay, LF; inhibition, % at 10 µM; 0.12% of 360,000 active; AID 588501; further: plate controls were buffer without enzyme for full effect and enzyme alone for no effect
Target sequence (P15917 whole entry, looked up): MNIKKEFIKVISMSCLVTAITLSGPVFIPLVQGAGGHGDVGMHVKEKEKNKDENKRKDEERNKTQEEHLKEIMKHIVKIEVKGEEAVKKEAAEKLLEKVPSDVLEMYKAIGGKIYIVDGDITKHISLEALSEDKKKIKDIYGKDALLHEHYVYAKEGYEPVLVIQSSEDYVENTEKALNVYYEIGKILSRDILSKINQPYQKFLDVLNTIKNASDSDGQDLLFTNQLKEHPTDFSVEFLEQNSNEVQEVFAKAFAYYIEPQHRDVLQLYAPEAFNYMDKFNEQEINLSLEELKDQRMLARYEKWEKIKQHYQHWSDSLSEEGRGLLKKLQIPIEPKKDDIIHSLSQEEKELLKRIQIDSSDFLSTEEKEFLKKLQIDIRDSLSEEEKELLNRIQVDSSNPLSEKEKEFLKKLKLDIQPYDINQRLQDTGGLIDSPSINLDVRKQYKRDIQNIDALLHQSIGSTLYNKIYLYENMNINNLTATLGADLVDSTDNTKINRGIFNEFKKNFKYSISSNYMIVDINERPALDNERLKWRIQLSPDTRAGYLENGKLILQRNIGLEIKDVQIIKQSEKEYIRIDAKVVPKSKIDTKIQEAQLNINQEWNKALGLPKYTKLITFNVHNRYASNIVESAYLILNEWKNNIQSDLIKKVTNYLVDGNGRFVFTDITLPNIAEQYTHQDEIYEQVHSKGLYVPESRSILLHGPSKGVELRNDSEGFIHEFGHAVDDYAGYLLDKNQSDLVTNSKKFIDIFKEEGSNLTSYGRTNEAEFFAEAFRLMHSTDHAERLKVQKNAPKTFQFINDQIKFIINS
* = called active by the depositor; ? = inconclusive; . = no result shown. Most compounds without a hit are left out; they make up all but 3.9% or so of the library. Unless noted, no stated cut-off is given here; in the data, active means inhibition above about 30%; inconclusive means no clear call, values can overlap the other calls; inactive means below that.

SMILES | CCHFV vOTU inh | Bead autofluor | BoNT-F LC inh | BoNT-A LC inh2 | SARS 3CLpro inh | Anthrax LF prot
CCOC(=O)N1CCN(C(=O)CCc2c(C)nc3c(c(C)nn3-c3ccc(C)c(C)c3)c2C)CC1 | -19 | 20186* | -4 | -1 | -5 | -8
C=CCN1C(=O)[C@@H](CC(=O)NCc2ccccc2)[C@]2(C(=O)OCC)CCCCC/C=C/12 | 5 | . | . | . | . | .
CCOC(=O)/C(C(N)=NCCO)=C(/O)c1ccccc1 | -5 | 17067* | -1 | -1 | 1 | -4
COc1cc(S(=O)(=O)N(Cc2ccccc2)CC2CCCO2)ccc1-n1cnnn1 (centres undefined) | 3 | 4500 | 0 | -1 | -1 | -3
CCC(=O)N1CCN(c2ccccc2NC(=O)Cc2ccc(Cl)cc2)CC1 | -3 | 6340 | -1 | 0 | -2 | -13
COc1ccc(C2C(=O)N(C3CCCCC3)CC(=O)N2CC2COc3ccccc3O2)cc1 (centres undefined) | -6 | 21276* | 7 | 5 | 2 | -2
c1ccc(SCc2nc3ccccc3[nH]2)cc1 | -2 | 24904* | -10 | -7 | 0 | 1
Cc1cc(N/C(=N\S(=O)(=O)c2ccc(F)cc2F)c2ccccc2)no1 | -7 | 17822* | -7 | -6 | 0 | -4
Cc1cc(C(=O)Nc2ccccn2)cs1 | 1 | 22600* | 0 | 0 | -1 | -2
Cn1c(=O)c2c(nc(Sc3ncccn3)n2Cc2ccccc2Cl)n(C)c1=O | 11 | 18229* | 7 | 6 | -1 | -2
O=C1CC(N2CCN(c3cccc(C(F)(F)F)c3)CC2)C(=O)N1c1ccc(F)cc1 (centres undefined) | 15 | 22486* | -2 | 0 | -1 | -5
O=C(c1ccccc1)[C@@H]1[C@@H](C(=O)c2ccc(F)cc2)[C@@]2(C(=O)Nc3ccccc32)[C@H]2c3ccccc3C=CN12 | 84* | 7809 | 17 | 39* | -7 | 29
O=C(Nc1ccncc1)c1ccc(Cl)c(S(=O)(=O)N2CCCCC2)c1 | 18 | ? | 16 | 5 | . | 1
O=C(CCNc1ccc(F)cc1)c1cccc([N+](=O)[O-])c1 | -3 | 20472* | -2 | ? | 3 | -2
O=C1CCC/C1=C/Nc1ccc(Cl)cc1 | 19 | 2603 | 4 | 0 | 7 | 2
CCSc1nnc(-c2ccncc2)n1Cc1ccccc1 | -7 | 16561* | -1 | ? | -1 | -1
COc1ccc(OC)c(S(=O)(=O)N2CCC(C(=O)NCc3cccs3)CC2)c1 | 1 | . | . | . | . | .
Cc1ccc(-n2c(SCC(=O)NCc3ccco3)nnc2-c2cccnc2)c(C)c1 | -9 | 22964* | 1 | 1 | 0 | 2
CCCCNC(=O)c1ccc(S(=O)(=O)c2ccc(Cl)cc2)c(NC(C)=O)c1 | -17 | 21746* | 8 | 6 | 1 | 2
CCOc1ccc(N2C(=O)CSC23CCCCC3)cc1 | 10 | 3963 | 4 | 0 | -3 | 2
CCCCOCCCNC(=O)C[C@H]1C(=O)N(CCCOC)C2=CCCCC[C@]21C(=O)OC | -1 | . | . | . | . | .
Cc1ccc(CNC(=O)OC(C)(C)C)c(/C=C/S(=O)(=O)NC2CCCC2)c1 | 16 | . | . | . | . | .
CCN(CC)c1ccc(-c2nn3c(-c4ccc(C(C)(C)C)cc4)nnc3s2)cc1 | -2 | . | . | . | . | .
CCOc1ccc(-n2c(C)nnc2SCC(=O)N(CC)CC)cc1 | 4 | 19915* | -1 | 1 | 7 | -1
CCCCOC(=O)Nc1ccc(C(=O)OCCC)cc1 | 6 | 22577* | 2 | 2 | 8 | -6
SMILES | CCHFV vOTU inh | Bead autofluor | BoNT-F LC inh | BoNT-A LC inh2 | SARS 3CLpro inh | Anthrax LF prot
CCCCCn1c(=O)c(C(=O)c2ccccc2)nc2ccccc21 | -2 | 18403* | 3 | ? | 2 | -12
COC(=O)[C@]12CCCCC=C1N(Cc1ccc(OC)cc1)C(=O)[C@@H]2CC(=O)N1CCCCC1 | -4 | . | . | . | . | .
COc1ccc(OC)c(CN2C(=O)CN(S(C)(=O)=O)CC2(C)c2nnnn2C2CCCC2)c1 (centres undefined) | -6 | . | . | . | . | .
O=[N+]([O-])c1cccnc1C1OCCO1 | 1 | 3441 | -9 | 0 | . | 0
COc1ccc(C2C(C(=O)Nc3ccc(F)cc3)CCC(=O)N2c2ccc(OC)cc2)cc1 (centres undefined) | -3 | . | . | . | . | .
CN(C)/C=C1\C(=O)N(c2ccc(Oc3ccccc3)cc2)CS1=O (centres undefined) | 4 | 22670* | 1 | 1 | 2 | -1
Cc1cc2n(n1)SC(Nc1ccc(F)c(Cl)c1)N2 (centres undefined) | 1 | 20632* | -4 | ? | 3 | 1
CCCCc1cccc2[nH]cc(C)c12 | 7 | . | . | . | . | .
CCOC(=O)N1CCN(S(=O)(=O)c2ccc(C)cc2)C1c1ccc(OC)cc1 (centres undefined) | 3 | 3917 | 3 | 1 | -6 | 0
CCc1ccccc1NC(=O)Cn1nc(C(F)(F)F)cc1C1CC1 | -2 | 16270* | -1 | ? | 1 | -2
COc1ccccc1N(C)S(=O)(=O)c1ccc(Cl)c(C(=O)NNC(=O)c2ccccc2O)c1 | 15 | 5098 | 7 | 3 | 6 | 0
COC(=O)c1sccc1NC(=O)c1cc(-c2cc(C)ccc2C)nc2ccccc12 | 5 | 21965* | 2 | 3 | 2 | -3
O=C(Nc1ccc2nsnc2c1)c1ccc2c(c1)OCO2 | . | 23719* | -6 | -2 | 3 | -3
CCOC(=O)CSc1nc2ccsc2c(=O)n1C1CCN(C(=O)OCC)CC1 | . | 8035 | 0 | 0 | 2 | -4
COc1ccc(OC)c(NC(=O)c2ccccc2N(Cc2ccccc2)C(=O)C(C)Cl)c1 (centres undefined) | -5 | . | . | . | . | .
CC(C)(C)C(=O)N(CCN(C(=O)C(C)(C)C)c1ccccc1)c1ccccc1 | -10 | 23201* | -1 | 1 | 1 | 0
Cc1cc(C(=O)O[C@@H]2CCC[C@]3(C(=O)N(Cc4ccccc4)c4ccccc43)[C@H]2NC(=O)CCc2ccccc2)no1 | 0 | . | . | . | . | .
COc1cc2nc(SCc3ccc(C(F)(F)F)cc3)n(Cc3cccs3)c(=N)c2cc1OC | -1 | 8413 | 6 | 0 | -2 | -16
Cc1cccc(NC(=S)NNC(=O)CCn2cc(C)cn2)c1 | -6 | 22732* | 1 | ? | 0 | -2
CC(=O)/C(=N\Nc1ccccc1)Sc1nnc(-c2ccccc2)n1-c1ccccc1 | -2 | 2531 | -1 | 0 | -2 | -2
C=CCc1cccc(CNc2c(C)n(C)n(-c3ccccc3)c2=O)c1O | -4 | 16249* | -3 | 0 | -2 | -3
COC(=O)c1cc(-c2cccc(C(C)C)c2)c(=O)n2c1CCC2 | 10 | . | . | . | . | .
COC(=O)c1ccc(Cn2ccc3ccc(-c4ccc5ccn(C(=O)c6ccccc6C)c5c4)cc32)cc1 | 2 | . | . | . | . | .
Cc1ccc(NCCC(=O)c2cccc([N+](=O)[O-])c2)cc1 | 0 | 10591 | 2 | 0 | 0 | -3
Cc1c(C(=O)N(CC(C)C)c2c(N)n(Cc3ccccc3)c(=O)[nH]c2=O)sc2nc3n(c(=O)c12)CCC3 | -3 | ? | 2 | 4 | . | 32*
O=[N+]([O-])c1cc(F)c(N2CCCCC2)cc1N1CCOCC1 | -3 | 9474 | -5 | 0 | 3 | -4
